The supplement of paper PMC10849652
The full data set covers some 7,900 targets. This sample favours those with a hit. About 0.6% of all pairs of compound and target were hits.

Each target was assayed with COc1cc(C(=O)O)ccc1NC(=O)[C@@H]1N[C@@H](CC(C)(C)C)[C@](C#N)(c2ccc(Cl)cc2F)[C@H]1c1cccc(Cl)c1F [idasanutlin] (assay: log2 fold change, soluble protein after heating vs DMSO (PISA); higher = thermal stabilisation; K562 cells, 10 uM, 30 min; active = over 0.2 and 3.5 SD of the protein, either way, in both replicates (recomputed)).
Outline: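 For each measurement, 10 μM compound was applied for 30 min to K562 cells at 2×10^6 cells/mL. Aliquots were heated for 3 min across 48°C-58°C, pooled, and extracted in PBS with 0.5% NP-40 at 4°C; the supernatant after 21,000xg for 90 min was soluble protein. This was quantified by TMTpro 16plex LC-MS/MS with channel sums equalised, and thermal stability was reported relative to control samples from duplicates, on a log2 fold-change scale.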

UniProt Q9UKI8, sequence (Q9UKI8 whole entry, looked up): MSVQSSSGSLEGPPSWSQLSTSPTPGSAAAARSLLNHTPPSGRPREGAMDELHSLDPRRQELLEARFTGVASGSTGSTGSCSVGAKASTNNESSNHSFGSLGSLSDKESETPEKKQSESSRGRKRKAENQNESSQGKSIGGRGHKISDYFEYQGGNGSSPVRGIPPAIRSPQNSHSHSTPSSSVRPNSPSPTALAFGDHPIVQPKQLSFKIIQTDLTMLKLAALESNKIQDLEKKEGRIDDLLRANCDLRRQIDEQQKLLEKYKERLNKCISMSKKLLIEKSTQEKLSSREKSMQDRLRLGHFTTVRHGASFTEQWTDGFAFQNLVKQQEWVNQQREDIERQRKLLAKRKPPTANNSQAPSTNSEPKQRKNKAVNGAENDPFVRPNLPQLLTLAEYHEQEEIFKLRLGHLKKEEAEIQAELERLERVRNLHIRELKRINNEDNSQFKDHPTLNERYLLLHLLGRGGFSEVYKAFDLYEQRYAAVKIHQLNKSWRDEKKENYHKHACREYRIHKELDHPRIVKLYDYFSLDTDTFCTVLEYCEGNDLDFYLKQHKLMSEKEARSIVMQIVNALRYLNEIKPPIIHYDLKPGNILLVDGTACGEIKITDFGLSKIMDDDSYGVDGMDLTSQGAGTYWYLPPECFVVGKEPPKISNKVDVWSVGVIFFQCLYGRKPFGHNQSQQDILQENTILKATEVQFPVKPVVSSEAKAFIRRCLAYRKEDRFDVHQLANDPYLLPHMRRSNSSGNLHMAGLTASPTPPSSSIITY
UniProt Q8NEF9, sequence (Q8NEF9 whole entry, looked up): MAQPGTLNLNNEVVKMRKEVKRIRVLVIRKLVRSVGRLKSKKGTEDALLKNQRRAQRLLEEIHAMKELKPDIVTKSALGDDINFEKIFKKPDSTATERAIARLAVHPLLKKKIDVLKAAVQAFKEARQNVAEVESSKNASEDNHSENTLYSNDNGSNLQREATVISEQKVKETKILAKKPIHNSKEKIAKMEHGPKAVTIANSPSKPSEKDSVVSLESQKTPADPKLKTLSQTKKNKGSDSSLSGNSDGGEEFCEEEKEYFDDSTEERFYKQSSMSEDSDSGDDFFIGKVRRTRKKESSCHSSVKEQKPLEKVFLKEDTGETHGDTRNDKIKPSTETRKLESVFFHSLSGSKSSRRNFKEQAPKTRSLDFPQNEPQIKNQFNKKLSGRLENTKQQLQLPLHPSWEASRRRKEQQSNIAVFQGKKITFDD
UniProt Q6PCB7, sequence (Q6PCB7 whole entry, looked up): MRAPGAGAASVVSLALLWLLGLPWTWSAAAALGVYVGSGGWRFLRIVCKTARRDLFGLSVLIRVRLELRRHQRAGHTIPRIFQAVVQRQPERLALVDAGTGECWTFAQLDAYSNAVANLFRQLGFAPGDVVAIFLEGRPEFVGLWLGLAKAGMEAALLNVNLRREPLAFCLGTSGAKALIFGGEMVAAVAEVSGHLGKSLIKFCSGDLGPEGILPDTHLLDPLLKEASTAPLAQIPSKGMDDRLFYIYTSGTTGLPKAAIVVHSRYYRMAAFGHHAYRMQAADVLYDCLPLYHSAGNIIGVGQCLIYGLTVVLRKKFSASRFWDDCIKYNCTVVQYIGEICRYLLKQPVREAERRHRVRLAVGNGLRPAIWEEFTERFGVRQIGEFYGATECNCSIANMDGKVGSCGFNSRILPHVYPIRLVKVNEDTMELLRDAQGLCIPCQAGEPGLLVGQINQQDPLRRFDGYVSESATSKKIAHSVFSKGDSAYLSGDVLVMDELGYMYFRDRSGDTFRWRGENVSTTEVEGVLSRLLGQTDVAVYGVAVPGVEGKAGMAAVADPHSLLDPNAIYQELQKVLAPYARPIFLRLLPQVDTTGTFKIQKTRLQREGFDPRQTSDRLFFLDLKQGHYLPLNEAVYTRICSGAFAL
UniProt Q8N0X7, sequence (Q8N0X7 whole entry, looked up): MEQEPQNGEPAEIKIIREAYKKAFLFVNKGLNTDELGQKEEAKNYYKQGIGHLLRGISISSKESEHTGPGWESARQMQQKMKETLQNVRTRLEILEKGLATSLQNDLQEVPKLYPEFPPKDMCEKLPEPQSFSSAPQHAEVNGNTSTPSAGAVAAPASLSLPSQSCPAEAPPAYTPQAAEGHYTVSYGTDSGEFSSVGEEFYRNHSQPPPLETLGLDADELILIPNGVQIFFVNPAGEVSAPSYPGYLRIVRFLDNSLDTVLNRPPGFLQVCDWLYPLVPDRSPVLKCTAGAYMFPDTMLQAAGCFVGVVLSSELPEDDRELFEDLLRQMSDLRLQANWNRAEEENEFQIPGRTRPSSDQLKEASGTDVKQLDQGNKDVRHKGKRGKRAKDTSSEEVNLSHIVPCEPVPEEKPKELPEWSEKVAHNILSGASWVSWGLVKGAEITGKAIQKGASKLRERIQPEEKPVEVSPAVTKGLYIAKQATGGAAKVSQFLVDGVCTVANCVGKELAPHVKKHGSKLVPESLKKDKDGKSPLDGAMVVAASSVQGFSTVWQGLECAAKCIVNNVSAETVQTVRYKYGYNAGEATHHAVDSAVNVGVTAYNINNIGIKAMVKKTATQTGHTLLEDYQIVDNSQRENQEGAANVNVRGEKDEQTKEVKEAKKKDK
UniProt Q13596, sequence (Q13596 whole entry, looked up): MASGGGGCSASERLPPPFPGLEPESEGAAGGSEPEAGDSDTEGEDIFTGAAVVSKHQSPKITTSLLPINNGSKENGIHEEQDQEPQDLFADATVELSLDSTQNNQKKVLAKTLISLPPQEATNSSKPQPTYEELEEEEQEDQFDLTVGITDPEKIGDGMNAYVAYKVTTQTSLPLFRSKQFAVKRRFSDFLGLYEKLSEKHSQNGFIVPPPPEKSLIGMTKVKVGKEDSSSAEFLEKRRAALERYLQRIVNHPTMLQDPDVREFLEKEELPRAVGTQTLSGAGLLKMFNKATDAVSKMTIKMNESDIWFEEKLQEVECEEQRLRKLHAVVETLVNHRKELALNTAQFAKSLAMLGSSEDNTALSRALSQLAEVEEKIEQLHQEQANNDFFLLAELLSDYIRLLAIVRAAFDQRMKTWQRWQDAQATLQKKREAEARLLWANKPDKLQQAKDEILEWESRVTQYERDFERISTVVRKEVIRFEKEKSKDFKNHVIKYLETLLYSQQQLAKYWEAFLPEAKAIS
UniProt Q08170, sequence (Q08170 whole entry, looked up): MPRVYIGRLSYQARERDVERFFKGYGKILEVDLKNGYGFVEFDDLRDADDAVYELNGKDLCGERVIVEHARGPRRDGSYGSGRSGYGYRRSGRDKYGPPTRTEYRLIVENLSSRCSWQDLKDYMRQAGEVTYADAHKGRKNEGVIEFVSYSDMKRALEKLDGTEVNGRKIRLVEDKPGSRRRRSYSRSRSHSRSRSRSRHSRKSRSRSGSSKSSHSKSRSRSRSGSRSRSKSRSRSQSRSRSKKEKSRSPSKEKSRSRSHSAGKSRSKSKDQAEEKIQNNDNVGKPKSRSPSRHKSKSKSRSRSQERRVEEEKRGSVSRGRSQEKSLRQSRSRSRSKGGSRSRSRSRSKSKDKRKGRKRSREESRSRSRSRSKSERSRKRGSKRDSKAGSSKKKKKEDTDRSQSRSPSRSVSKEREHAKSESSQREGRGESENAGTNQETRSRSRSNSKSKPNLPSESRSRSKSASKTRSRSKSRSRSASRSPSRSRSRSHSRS
UniProt Q9Y6J9, sequence (Q9Y6J9 whole entry, looked up): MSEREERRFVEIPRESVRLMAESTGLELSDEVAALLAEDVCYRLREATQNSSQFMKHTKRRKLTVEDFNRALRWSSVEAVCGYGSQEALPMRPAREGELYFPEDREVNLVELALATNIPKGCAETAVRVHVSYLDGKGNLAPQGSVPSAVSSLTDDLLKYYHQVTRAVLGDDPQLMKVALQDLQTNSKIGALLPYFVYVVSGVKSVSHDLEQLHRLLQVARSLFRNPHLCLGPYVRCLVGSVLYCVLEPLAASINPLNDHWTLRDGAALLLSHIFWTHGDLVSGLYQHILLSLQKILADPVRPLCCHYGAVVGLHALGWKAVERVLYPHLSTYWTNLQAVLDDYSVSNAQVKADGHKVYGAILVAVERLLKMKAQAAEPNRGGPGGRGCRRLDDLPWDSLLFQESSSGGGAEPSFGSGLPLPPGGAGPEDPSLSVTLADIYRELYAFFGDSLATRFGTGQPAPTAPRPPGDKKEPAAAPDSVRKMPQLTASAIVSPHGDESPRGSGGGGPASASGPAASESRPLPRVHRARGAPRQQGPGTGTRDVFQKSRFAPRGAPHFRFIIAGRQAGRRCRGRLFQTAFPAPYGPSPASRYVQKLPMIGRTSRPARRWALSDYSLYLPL
UniProt P23497, sequence (P23497 whole entry, looked up): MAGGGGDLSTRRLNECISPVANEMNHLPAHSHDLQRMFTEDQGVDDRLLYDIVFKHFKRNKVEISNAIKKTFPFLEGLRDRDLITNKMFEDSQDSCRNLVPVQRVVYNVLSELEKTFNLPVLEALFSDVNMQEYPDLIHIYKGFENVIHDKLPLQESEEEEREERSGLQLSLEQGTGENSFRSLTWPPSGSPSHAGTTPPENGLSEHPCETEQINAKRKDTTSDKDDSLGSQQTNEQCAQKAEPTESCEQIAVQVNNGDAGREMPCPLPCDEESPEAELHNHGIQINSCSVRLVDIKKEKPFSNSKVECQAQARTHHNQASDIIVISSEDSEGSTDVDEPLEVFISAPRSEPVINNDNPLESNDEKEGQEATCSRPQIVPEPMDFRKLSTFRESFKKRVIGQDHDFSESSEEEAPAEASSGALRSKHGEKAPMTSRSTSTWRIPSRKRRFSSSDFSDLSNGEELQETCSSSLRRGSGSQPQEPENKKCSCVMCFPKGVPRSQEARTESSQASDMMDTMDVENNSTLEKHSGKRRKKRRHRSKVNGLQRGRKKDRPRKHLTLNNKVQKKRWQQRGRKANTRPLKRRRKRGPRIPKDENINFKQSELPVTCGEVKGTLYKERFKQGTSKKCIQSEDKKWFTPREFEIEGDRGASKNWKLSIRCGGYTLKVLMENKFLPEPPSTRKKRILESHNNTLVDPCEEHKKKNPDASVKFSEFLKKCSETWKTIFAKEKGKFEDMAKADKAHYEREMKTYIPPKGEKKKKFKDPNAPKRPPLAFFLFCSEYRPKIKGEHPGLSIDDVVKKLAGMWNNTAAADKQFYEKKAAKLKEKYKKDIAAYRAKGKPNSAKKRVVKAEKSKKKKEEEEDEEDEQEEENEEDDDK

log2 fold change, inactive:
SLC44A2 isoform 2 (UniProt Q8IWA5) 0.026, STK38L (UniProt Q9Y2H1) -0.095, SLC35F6 (UniProt Q8N357) 0.02, SLC27A1 (UniProt Q6PCB7) -0.038, SRSF6 (UniProt Q13247) 0.375, TATDN2 (UniProt Q93075) 0.012, TMBIM1 (UniProt Q969X1) 0.013, SNRNP40 (UniProt Q96DI7) 0.007, SPART (UniProt Q8N0X7) 0.03, SRSF4 (UniProt Q08170) 0.207, SMDT1 (UniProt Q9H4I9) -0.087, SNX1 (UniProt Q13596) -0.013, THADA (UniProt Q6YHU6) -0.081, TACC2 (UniProt O95359) -0.042, SRFBP1 (UniProt Q8NEF9) -0.018, SYNE1 (UniProt Q8NF91) -0.029, STARD3 (UniProt Q14849) 0.109, SNX15 (UniProt Q9NRS6) 0.108, THYN1 (UniProt Q9P016) -0.011, SURF2 (UniProt Q15527) 0.054, TANGO6 (UniProt Q9C0B7) -0.112, SPCS2 (UniProt Q15005) -0.039, STAM2 (UniProt O75886) -0.06, SP100 isoform 4 (UniProt P23497) -0.022, TM7SF3 (UniProt Q9NS93) -0.015, TIMM10B (UniProt Q9Y5J6) 0.009, TLK1 (UniProt Q9UKI8) -0.009, SLC30A7 (UniProt Q8NEW0) -0.121, TAF6L (UniProt Q9Y6J9) 0.001, STX7 (UniProt O15400) -0.023, TARS2 (UniProt Q9BW92) -0.084, SUPT5H (UniProt O00267) -0.062, SMIM20 isoform 2 (UniProt Q8N5G0) 0.095, TANK (UniProt Q92844) 0.02
